# Experimental data: PubChem BioAssay (EPA / NIEHS)
# Records with an inconclusive call do not appear. The source made the active and inactive calls. The calls were made as follows: active = hit-call score of the fitted dose curve at least 0.9, where 1 is the maximum; inconclusive = response in the unintended direction; inactive = score below 0.9.
# Experiment: Tanguay_ZF_120hpf_PE_legacy: (Legacy) Oregon State University Tanguay Lab 120 Hour Post-fertilization zebrafish Assay for Pericardial Edema (AID 2283640);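 as to AC50: potency for increased incidence of pericardial edema versus DMSO baseline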
# Method: Tanguay_ZF_120hpf_legacy is a whole embryo, multiplexed endpoint assay using zebrafish larvae exposed for 120 hours post fertilization on a 96-well plate.Tanguay_ZF_120hpf_PE_legacy is one of one assay component(s) measured or calculated from the Tanguay_ZF_120hpf_legacy assay. It is designed to make measurements of zebrafish development as detected with brightfield microscopy of developing zebrafish embryos.Data from the assay component Tanguay_ZF_120hpf_PE_legacy was analyzed into 1 assay endpoints. This assay endpoint, Tanguay_ZF_120hpf_PE_legacy, was analyzed in the positive analysis fitting direction relative to DMSO as the negative control and baseline of activity. Using a type of morphology reporter, gain-of-signal activity can be used to understand changes in developmentals as they relate to the whole embryo. To generalize the intended target to other relatable targets, this assay endpoint is annotated to the zebrafish development intended target family, where the subfamily is embryonic morphogenesis.
# Zebrafish husbandry: Tropical 5D wild-type adult zebrafish were housed in at an approximate density of 1000 per 100 gallon tank at the Sinnhuber Aquatic Research Laboratory, Oregon State University, Corvallis, OR. Each tank was kept at standard laboratory conditions of 28C on a 14-h light/10-h dark photoperiod in fish water consisting of reverse osmosis water supplemented with a commercially available salt (Instant Ocean). Spawning funnels were placed into the tanks the night prior, and embryos were collected and staged. […] Ten microliters of each row of dilution plate 2 was added to 2 exposure plates. The final DMSO concentration used was 0.64% (vol/vol). Thirty-two embryos were also exposed to 5uM trimethyltin chloride (positive control). Plates were sealed to prevent evaporation and foil covered to reduce light exposure and kept in a 28C incubator. Embryos were statically exposed until 120 hpf. At 24 hpf, embryos were assessed for photomotor response using a custom photomotor response analysis tool (PRAT) and for developmental toxicity endpoints (MO24: mortality at 24 hpf, DP: developmental progression, SM: spontaneous movement, and NC: notochord distortion). At 120 hpf, locomotor activity was measured using Viewpoint Zebralab and assessed for 18 endpoints. Zebrafish acquisition and analysis program (ZAAP), a custom program designed to inventory, acquire, and manage zebrafish data, was used to collect developmental endpoints as either present or absent (i.e., binary responses were recorded). If mortality occurred for an embryo (at either 24 or 120 hpf), the non-mortality endpoints were not measured.
Compound,outcome,AC50
CC(C)(C)c1cc(/C=C2\SC(N)=NC2=O)cc(C(C)(C)C)c1O,inactive,–
c1ccc2n[nH]nc2c1,inactive,–
CC1(C)NC(=O)N(c2ccc([N+](=O)[O-])c(C(F)(F)F)c2)C1=O,inactive,–
C[C@]12CC[C@@H]3c4ccc(O)cc4CC[C@H]3[C@@H]1CC[C@H]2O,inactive,–
CCCOC(=O)c1cc(O)c(O)c(O)c1,inactive,–
CN1C(=O)N(c2ccccc2Br)Cc2cnc(Nc3ccc4c(c3)OCC(CO)O4)nc21 (stereo not given),–,2.66 µM (active)
CCN(CC)C(=O)c1cc(S(=O)(=O)Cc2ccccc2)c(N2CCC(c3ccccc3)CC2)cc1N(CC)CCN(C)C,inactive,–
COCC(C)OCC(C)OCC(C)O (stereo not given),inactive,–
C[C@]12CC[C@@H]3c4ccc(O)cc4CC[C@H]3[C@@H]1CCC2=O,inactive,–
COc1ccc2cc(S(=O)(=O)N[C@H](CC(=O)N[C@H](Cc3ccc(CN4[C@H](C)CCC[C@@H]4C)cc3)C(=O)N(C)C(C)C)c3ccc4c(c3)OCO4)ccc2c1,inactive,–
COc1cc(C(=O)NC2CCN(C)CC2)ccc1Nc1ncc2c(n1)N(C1CCCC1)CC(F)(F)C(=O)N2C,–,35.6 µM (active)
COc1cccc([C@H](O)C2CCN(CCc3ccc(F)cc3)CC2)c1OC,–,38.7 µM (active)
Cc1oc2c(NC(=O)c3c(Cl)cccc3Cl)cccc2c1C(C)(C)O,inactive,–
CCCCCCCCCC(=O)O,inactive,–
CCN(Cc1cccc(S(=O)(=O)O)c1)c1ccc(C(=C2C=CC(=[N+](CC)Cc3cccc(S(=O)(=O)O)c3)C=C2)c2ccccc2S(=O)(=O)[O-])cc1,inactive,–
CCCCCCCCCCCO,inactive,–
Cc1cc2c(cc1C(F)(F)F)N(C(=O)Nc1ccc(Oc3cccnc3C)nc1)CC2,inactive,–
O=C(O)Cn1c(=O)n(Cc2ccc(Br)cc2F)c(=O)c2ccc(Cl)cc21,inactive,–
Cc1ccc2oc(CN(Cc3ccccc3)C(=O)Nc3c(F)cc(F)cc3F)c(-c3ccc(Cl)cc3)c2c1,inactive,–
O=C1c2ccccc2C(=O)N1CCc1noc(-c2ccc(CN3CCCCCC3)s2)n1,inactive,–

Compound,outcome,AC50
CCCCCc1ccc(N)cc1,inactive,–
CCCCOC(=O)c1ccc(O)cc1,–,35.5 µM (active)
O=C(Nc1ccc(Cl)cc1)Nc1ccc(Cl)c(Cl)c1,inactive,–
CCCCCCCCCCCCO,inactive,–
Cc1c2ccccc2c(C)c2c1ccc1ccccc12,–,4.18 µM (active)
Cc1cn([C@H]2C[C@H](N=[N+]=[N-])[C@@H](CO)O2)c(=O)[nH]c1=O,inactive,–
O=C1CCC(C2CCCCC2)CC1,inactive,–
c1ccc2ccccc2c1,inactive,–
Oc1ccc2ccccc2c1,inactive,–
c1ccc(C[n+]2cccc3ccccc32)cc1,inactive,–
CC(C)(c1cc(Br)c(O)c(Br)c1)c1cc(Br)c(O)c(Br)c1,inactive,–
O=c1c(-c2ccc(O)cc2)coc2cc(O)cc(O)c12,inactive,–
CC(C)(O)c1ccc(CNC(=O)c2cccnc2Oc2ccc3nonc3c2)cc1,inactive,–
OCCO,inactive,–
O=c1[nH]sc2ccccc12,inactive,–
NCc1cccc(C2CCN(C(=O)c3ccc(C#Cc4ccccc4F)o3)CC2)c1,inactive,–
CO[C@H]1/C=C/O[C@@]2(C)Oc3c(C)c(O)c4c(O)c(c(/C=N/N5CCN(C)CC5)c(O)c4c3C2=O)NC(=O)/C(C)=C\C=C\[C@H](C)[C@H](O)[C@@H](C)[C@@H](O)[C@@H](C)[C@H](OC(C)=O)[C@@H]1C,inactive,–
OC12N=C(c3ccccc3)SC1Cc1cc(Cl)ccc12 (stereo not given),–,45.8 µM (active)
CC/C(=C(/CC)c1ccc(O)cc1)c1ccc(O)cc1,inactive,–
CCN(Cc1cccnc1)C(=O)c1cccc(Cl)c1[C@]1(C)C(=O)N(Cc2ccc(OC)cc2OC)c2ccc(Cl)cc21,inactive,–
